Common to all, as to assay: yeast three-hybrid, YBZ-1, SC-Leu-His + 0.5 mM 3-AT, 4 days
Settings in all cases: tags: N-Gal4 AD-HA kept; label: inside an RPR1-promoter hybrid RNA with tandem MS2 sites; ssRNA

Experiment [1] deals with PUM1 PUF domain R1-RQE (Homo sapiens, UniProt Q14671 828-1176, S863R;R864Q;Q867E). The procedure, abridged: (§1)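 Matching RNA elements and Pumilio-1 PUF domain libraries, randomized at the three base-contacting residues of every repeat, were co-expressed from a centromeric plasmid in strain YBZ-1 (LexA–MS2 coat fusion, HIS3 reporter). The repeat regions were PCR-amplified and Illumina-sequenced from cells grown four days on SC-Leu (input) or SC-Leu-His + 0.5 mM 3-AT (selection). The interaction score is the log change in variant frequency from input to selection. It is computed in log2, with a pseudocount of 1 for absent variants.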

Experiment [2] deals with PUM1 PUF domain R1-KCT (Homo sapiens, UniProt Q14671 828-1176, S863K;R864C;Q867T). In a few lines: as §1
Experiment [3] addresses PUM1 PUF domain R5-KSM (Homo sapiens, UniProt Q14671 828-1176, C1007K;R1008S;Q1011M). The procedure, abridged:
as §1

The target in experiment [4] is PUM1 PUF domain R5-RPC (Homo sapiens, UniProt Q14671 828-1176, C1007R;R1008P;Q1011C). The procedure, abridged:
as §1

Experiment [5] addresses PUM1 PUF domain R4-GWP (Homo sapiens, UniProt Q14671 828-1176, N971G;H972W;Q975P). In a few lines:
as §1

Experiment [6] addresses PUM1 PUF domain R4-APN (Homo sapiens, UniProt Q14671 828-1176, N971A;H972P;Q975N). In a few lines:
as §1

The target in experiment [7] is PUM1 PUF domain R8-KWV (Homo sapiens, UniProt Q14671 828-1176, N1122K;Y1123W;Q1126V). The procedure, abridged:
as §1

Experiment [8] deals with PUM1 PUF domain R4-WFS (Homo sapiens, UniProt Q14671 828-1176, N971W;H972F;Q975S). The procedure, abridged: as §1
Experiment [9] addresses PUM1 PUF domain R4-GNH (Homo sapiens, UniProt Q14671 828-1176, N971G;H972N;Q975H). The procedure, abridged: as §1

Take “GGCUAGAACUAGUGGAUCCCCCGGCGCCCGGCGGCUCGAGCCCGGGUAAGUGUAAAUCGUCUGCAUGCCGCCGGGCGCCAUGCCUGCAGGUCGACUCUAGAAAACAUG”: the binding signal is 2.21 log2 enrichment (interaction score) in [1] and 6.39 log2 enrichment (interaction score) in [2].

Turning to “GGCUAGAACUAGUGGAUCCCCCGGCGCCCGGCGGCUCGAGCCCGGGUAAGUGUCAAUAGUCUGCAUGCCGCCGGGCGCCAUGCCUGCAGGUCGACUCUAGAAAACAUG”, the figures for the binding signal in [3] and in experiment [4] were 3.66 log2 enrichment (interaction score) and 1.49 log2 enrichment (interaction score), respectively.

For the sequence “GGCUAGAACUAGUGGAUCCCCCGGCGCCCGGCGGCUCGAGCCCGGGUAAGUGUACAUAGUCUGCAUGCCGCCGGGCGCCAUGCCUGCAGGUCGACUCUAGAAAACAUG”, the binding signal in experiment [5] is 7 log2 enrichment (interaction score); in experiment [6], 1.7 log2 enrichment (interaction score).

As for “GGCUAGAACUAGUGGAUCCCCCGGCGCCCGGCGGCUCGAGCCCGGGUAAGUGUUAAUAGUCUGCAUGCCGCCGGGCGCCAUGCCUGCAGGUCGACUCUAGAAAACAUG”, the binding signal in experiment [4] is 2.17 log2 enrichment (interaction score).

Regarding “GGCUAGAACUAGUGGAUCCCCCGGCGCCCGGCGGCUCGAGCCCGGGUAAGCGUAAAUAGUCUGCAUGCCGCCGGGCGCCAUGCCUGCAGGUCGACUCUAGAAAACAUG”, the binding signal in experiment [7] is 5.88 log2 enrichment (interaction score).

As for “GGCUAGAACUAGUGGAUCCCCCGGCGCCCGGCGGCUCGAGCCCGGGUAAGUGUAUAUAGUCUGCAUGCCGCCGGGCGCCAUGCCUGCAGGUCGACUCUAGAAAACAUG”, the binding signal in experiment [5] is 7.78 log2 enrichment (interaction score); in [8], 3.06 log2 enrichment (interaction score); in experiment [9], 3.07 log2 enrichment (interaction score).
